FadD28 binding: blocks FadD28 binding to the bisubstrate probe; fluorescence polarization; inhibition, % at 12.5 µM; actives 0.22% (n = 360,000); AID 588549; in the data active means inhibition above about 8.5%, passing the limit was not always enough
Mtb betalactam: beta-lactam sensitization of Mtb H37Rv; actives 0.27% (n = 330,000); M. tuberculosis H37Rv growth with meropenem, percent inhibition; inhibition, % at 25 µM; call rule not given here;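 further: growth measured after seven days incubation then overnight dye step; 0% = bacteria only wells and 100% = bacteria with antibiotic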
GDH-TPI counter-1: inhibits GDH-TPI coupling enzymes, artifact for Mtb FBA screen; GDH-TPI coupled enzyme counterscreen, NADH absorbance; AID 588335; actives 1.2% (n = 360,000); inhibition, % at 4.8 µM; in the data active means inhibition above about 30%;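 further: 0% = DMSO wells and 100% = wells lacking the enzyme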
Mtb FBA inh: Mtb fructose-bisphosphate aldolase inhibition | purified M. tuberculosis FBA, fluorescence read-out | AID 588726 | inhibition, % at 1 µM | P9WQA3 | actives 2.3% (n = 360,000);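 further: 0% = vehicle and 100% = reference inhibitor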
Rv3671c inh: inhibitors of M. tuberculosis serine protease Rv3671c | P9WHR9 | inhibition, % at 5.96 µM | actives 0.048% (n = 320,000); in the data active means inhibition above about 38%;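 further: extracellular domain of Rv3671c used as enzyme; 0% = enzyme with DMSO and 100% = no enzyme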
Mtb UGM inh: Mtb UDP-galactopyranose mutase inhibition. P9WIQ1. purified UGM, fluorescence polarization probe displacement. inhibition, % at 10 µM. actives 0.06% (n = 320,000); in the data active means inhibition above about 10%, passing the limit was not always enough
Target sequence (P9WIQ1 whole entry, looked up): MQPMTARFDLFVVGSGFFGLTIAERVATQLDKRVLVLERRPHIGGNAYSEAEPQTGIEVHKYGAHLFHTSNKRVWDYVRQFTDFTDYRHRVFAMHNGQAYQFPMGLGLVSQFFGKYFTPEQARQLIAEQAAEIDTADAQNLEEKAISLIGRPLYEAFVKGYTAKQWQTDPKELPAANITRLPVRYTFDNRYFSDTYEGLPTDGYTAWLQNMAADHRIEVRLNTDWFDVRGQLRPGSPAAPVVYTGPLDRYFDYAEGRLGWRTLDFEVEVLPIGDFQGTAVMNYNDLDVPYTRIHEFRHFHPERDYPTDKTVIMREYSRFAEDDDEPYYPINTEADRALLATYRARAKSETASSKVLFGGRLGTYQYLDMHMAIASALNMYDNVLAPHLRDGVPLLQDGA
Mtb FBA confirm: Mtb FBA inhibition, confirmed; actives 78% (n = 5,600); inhibition, % at 1 µM; shares compounds with Mtb FBA inh; purified M. tuberculosis FBA, fluorescence read-out; AID 651616;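 further: 0% = vehicle wells and 100% = reference inhibitor wells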
GDH-TPI counter-2: GDH-TPI inhibition counter-screen for FBA inhibitors; GDH-TPI coupled enzyme counterscreen, fluorescence; inhibition, % at 1 µM; shares compounds with Mtb FBA inh; actives 81% (n = 5,600); in the data active means inhibition above about 10%
* marks the source's active call; other numbers are inactive results; nt = not tested or not shown; + = active, no number. In the library only some 3.7% were active in any assay of this set; here they are far more common. Unless noted, no stated cut-off is given here; in the data, active means inhibition above about 27%; inactive means the rest.

SMILES	FadD28 binding	Mtb betalactam	GDH-TPI counter-1	Mtb FBA inh	Rv3671c inh	Mtb UGM inh	Mtb FBA confirm	GDH-TPI counter-2
c1coc(-c2nnc3n2C2(CCCC2)Cc2ccccc2-3)c1	-3	6	11	6	-2	-1	nt	nt
COc1ccc(C(=O)Nc2nc(OCC(F)(F)F)cnc2/C=C\c2ccccc2)c(OC)c1	-4	nt	4	1	nt	nt	nt	nt
CC1=C(C(=O)OC(C)C)C(c2cccnc2)C2=C(CCCC2=O)N1 (stereo unspecified)	-5	-3	15	36*	-1	1	3	-2
CCOC(=O)c1cnn2c(C(F)(F)F)cc(-c3ccco3)nc12	-3	-7	21	53*	-4	2	+	160*
C/C(=N\NC(=O)c1cc(-c2ccc(C)s2)nc2ccccc12)c1cccnc1	-7	4	11	62*	nt	0	136*	111*
CCOC(=O)C1(C)CCCN(C(=O)c2ccc(-c3ccccc3)cc2)C1 (stereo unspecified)	-3	nt	7	-3	nt	nt	nt	nt
CCCn1c(=N)c(S(=O)(=O)c2ccc(F)cc2)cc2c(=O)n3cccc(C)c3nc21	-1	-4	4	5	-9	1	nt	nt
O=C(O)c1ccc(C(=O)Nc2cccc3ccccc23)c(C(=O)O)c1	1	7	9	54*	nt	4	155*	111*
COC(=O)c1ccc2nc(-c3ccc(C)cc3)c(CC3CCCCC3)n2c1	-3	nt	nt	6	nt	nt	nt	nt
CCOC(=O)CNC(=O)c1cc2c(=O)[nH]c3ccc(C)cc3c2s1	nt	7	12	32*	-10	-1	118*	97*
Cc1cc(OC(C)C(=O)NCc2ccncc2)c2c(C)cc(=O)oc2c1 (stereo unspecified)	0	-5	8	84*	-4	-2	169*	159*
COc1ccc(-c2cc(C(=O)NCCCN3CCOCC3)c3cc(C(C)C)ccc3n2)cc1	-4	14	7	70*	7	1	+	141*
COCCn1c(=NC(=O)CCS(=O)(=O)c2ccccc2)sc2cc(C)ccc21	-4	-10	2	0	-5	2	nt	nt
Cc1ccc(NC(=O)CN(C)C(=O)C2CCC2)cc1	1	nt	6	4	nt	nt	nt	nt
Cc1cccn2c(=O)c3cc(C(=O)O)n(C)c3nc12	-1	-6	25	81*	-2	3	80*	58*
CCN(CC)Cc1c(O)ccc2c(=O)c(-c3ccccc3)coc12	0	0	21	69*	-2	1	61*	43*
CCOc1cc(C(=O)NCc2ccc3c(c2)OCO3)cc(OCC)c1OCC	-1	3	9	1	0	-1	nt	nt
CC(C(=O)N(C)C1CCS(=O)(=O)C1)N1C(=O)/C(=C/c2ccco2)SC1=S (stereo unspecified)	1	-2	10	0	-6	0	nt	nt
COc1ccc2nc3n(c(=O)c2c1)-c1ccccc1C(=O)NC3Cc1ccccc1 (stereo unspecified)	nt	5	nt	nt	1	-1	nt	nt
CCOc1ccc2oc(-c3ccccc3)c(C(=O)N(C)C)c2c1	-2	-2	14	50*	-5	-1	-2	-4
CN(C)/C=N/c1nc2nccc(-c3ccc(Cl)cc3)n2n1	-4	-9	19	72*	3	-1	-4	-5
Nc1nc2c(ncn2[C@@H]2O[C@H](CNC(=O)[C@H](N)Cc3ccccc3)[C@@H](O)[C@H]2O)c(=O)[nH]1	-10	nt	nt	3	nt	nt	nt	nt
CCCN(CC(=O)Nc1ccccc1OC)C(=O)c1ccc2[nH]c3c(c2c1)CC(C)CC3 (stereo unspecified)	-2	13	12	5	-10	2	nt	nt
COc1ccc(-c2nnc(NC(=O)C(C)C)s2)c(OC)c1	0	-4	18	36*	-4	-2	101*	102*
O=C(CN1CCN(c2ccccc2O)CC1)Nc1cc(S(=O)(=O)N2CCCC2)ccc1Cl	-1	-7	1	-1	0	3	nt	nt
SMILES	FadD28 binding	Mtb betalactam	GDH-TPI counter-1	Mtb FBA inh	Rv3671c inh	Mtb UGM inh	Mtb FBA confirm	GDH-TPI counter-2
COc1cc(-c2coc3c(C(=O)NCc4cccc(Cl)c4)cccc23)ccc1O	-1	nt	7	-1	nt	nt	nt	nt
CCOC(=O)c1nnc(-c2ccccc2)[nH]c1=O	0	3	9	0	-7	-2	nt	nt
CCn1ncc(CN2CCC(n3nccc3NC(=O)c3ccccc3Cl)CC2)c1C	-1	nt	-3	-1	nt	nt	nt	nt
Cc1ccc2[nH]c3c(NCc4ccco4)ncnc3c2c1	-4	51	10	42*	-3	-1	-2	-7
Cn1c(=O)c2cc(NC(=O)NCc3ccc(Cl)cc3Cl)ccc2n1Cc1ccc(F)cc1	0	nt	11	89*	nt	nt	+	165*
COc1cccc2cc(C(=O)NCc3ccco3)c(=O)oc12	-1	47	12	1	-3	2	nt	nt
c1cc(-c2ccoc2)n2ccnc2c1	-3	nt	1	22	nt	nt	nt	nt
Cn1c(=O)cc(C(=O)N/N=C/c2ccc(Cl)cc2)[nH]c1=O	0	-9	16	-1	9	-1	nt	nt
COc1cc(C(=O)NCC(=O)OC(C)C(=O)Nc2ncc(Cl)cc2Cl)cc(OC)c1OC (stereo unspecified)	1	12	-4	48*	-5	3	69*	74*
CCOC(=O)C1CCN(Cc2cccc(OCc3ccccc3)c2)CC1	0	-3	4	1	0	0	nt	nt
CN(Cc1ccccc1)C(=S)Nc1ccc(OC(F)F)cc1	5	-7	12	0	-2	-3	nt	nt
COc1ccc(/C=C(/NC(=O)c2ccccc2)C(=O)N/N=C/c2ccncc2)c(OC)c1	-2	7	29	2	2	2	nt	nt
COc1ccc2oc(C(=O)OCC(=O)N3CCCCC3)c(C)c2c1	-2	-8	4	37*	-3	-2	125*	113*
CCc1ccc(NC(=O)NNC(=O)c2ccc3ccccc3c2O)cc1	2	7	18	36*	nt	1	+	190*
Cc1ccc(-c2nc3cc(NC(=O)C(C)C)ccc3o2)cc1C	-2	-16	18	45*	0	-1	50*	35*
c1ccc(-n2nnnc2SCc2cn3cccnc3n2)cc1	0	-4	6	43*	-9	nt	76*	57*
Cc1cccc(-c2cnc3cccnn23)c1	-4	nt	1	45*	nt	nt	-8	-7
CCC(=O)Nc1c(S(=O)(=O)c2ccc(C)cc2)c2nc3ccccc3nc2n1C(C)c1ccccc1 (stereo unspecified)	-3	-1	5	58*	-12	-1	50*	30*
O=C(c1cc(-c2cccs2)nc2ccccc12)N1CCN(CCO)CC1	-4	nt	8	99*	nt	nt	+	+
CCCCN1C(=O)C(CC(=O)NCc2ccco2)CC(C(=O)N(C(C)C)C(C)C)=C1C (stereo unspecified)	0	nt	nt	-1	nt	nt	nt	nt
COc1ccc2nc3oc(C(=O)N4CCCCC4)cc3cc2c1	1	67	24	57*	-2	-2	84*	63*
Cc1cc(=O)oc2c3c(cc(OCC(=O)NC4CC4)c12)OC(C)(C)CC3	-2	-8	1	75*	10	1	52*	29*

Source: PubChem (several laboratories)
